# Compound activity from PubChem.
# rCAG RNA binder: binds r(CAG) RNA repeats. inhibition, % at 3 µM. actives 1.3% (n = 370,000). r(CAG) RNA repeat, TO-PRO-1 dye displacement fluorescence;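 active = inhibition above the plate cutoff, the mean of all test compounds on that plate plus 3 SD, cut at about 35% in these data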;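 also: 0% = DMSO alone and 100% = 100 µM mitoxantrone as full dye displacement; higher means more dye released from RNA so lower well fluorescence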
# Rtt109 HAT inh: C. albicans Rtt109 histone acetyltransferase inhibition; actives 0.16% (n = 330,000); purified Rtt109/Vps75, ThioGlo CoA-SH fluorescence, 4 h; inhibition, % at 34.9 µM; AID 540336; Q5AAJ8;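 active = inhibition of at least 50% in every replicate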
# ALR H2O2 inh: blocks human ALR sulfhydryl oxidase activity | P55789 | inhibition, % (test concentration not listed) | purified ALR, DTT oxidation, H2O2 HRP-luminol luminescence | actives 3.8% (n = 290,000);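 active = mean replicate inhibition above about 79%, with every replicate also reaching it, limit read from the data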
# Target sequence (P55789 whole entry, looked up): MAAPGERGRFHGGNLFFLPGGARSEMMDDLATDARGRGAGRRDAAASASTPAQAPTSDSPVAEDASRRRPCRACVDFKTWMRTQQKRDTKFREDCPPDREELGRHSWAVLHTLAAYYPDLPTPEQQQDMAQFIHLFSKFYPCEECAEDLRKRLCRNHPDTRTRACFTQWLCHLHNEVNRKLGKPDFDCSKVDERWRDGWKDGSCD
# ABHD5 PLIN5 PPI: blocks binding of human ABHD5 to perilipin-5; Split G. princeps luciferase complementation, luminescence, 4 h; actives 0.78% (n = 360,000); inhibition, % at 4 µM; Q00G26+Q8WTS1;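 active = inhibition above the mean inhibition across every tested compound plus 3 SD, cut at about 22% in these data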;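 also: 0% = DMSO only wells and the 100% control is not disclosed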
# PRMT1 inh: blocks human protein arginine methyltransferase 1. AID 652257. actives 1.3% (n = 370,000). recombinant PRMT1, activity-based probe fluorescence polarization. inhibition, % at 2.79 µM;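 active = inhibition above about 21% made by adding two undisclosed values, limit read from the data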
# LANA-H2A inh: blocks KSHV LANA binding to histone H2A/H2B | AID 2629 | actives 0.6% (n = 320,000) | Q9QR71 | cell-free LANA-H2A/H2B peptide, fluorescence polarization | inhibition, % (test concentration not listed); in the data active = inhibition mostly above about 10%, no sharp cut-off; inactive = mostly below about 6.7%
# PRMT1 inh conf: PRMT1 (human) inhibition, FP confirmation; shares compounds with PRMT1 inh; recombinant His-PRMT1, activity-based probe fluorescence polarization; inhibition, % at 2.79 µM; actives 42% (n = 3,300); AID 687036;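 active = mean inhibition across replicates above the hit cutoff derived for the earlier primary screen, cut at about 22% in these data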
# The depositor's hits bear a star; ? = inconclusive; · = no result shown. Shown are actives, neighbours in structure and some others; about 5.9% of the full set was active somewhere.
SMILES,rCAG RNA binder,Rtt109 HAT inh,ALR H2O2 inh,ABHD5 PLIN5 PPI,PRMT1 inh,LANA-H2A inh,PRMT1 inh conf
O=c1[nH]c(S)c(/C=C2\C=Nc3ccccc32)s1,11,·,99*,-6,48*,2,31*
O=C(/C=C/c1ccco1)NCC(=O)N/N=C/c1ccc(Cl)cc1,1,2,39,5,-1,-2,·
CN1/C(=C/C(=O)C2CCC2)Sc2ccccc21,3,-2,4,-5,63*,-8,2
COc1ccc(CCN2C(=O)C=CC2=O)cc1OC,3,-5,·,53*,89*,·,84*
CC1(C(=O)NS(=O)(=O)c2ccc(C#N)cc2)CCN1C(=O)C1(c2ccccc2)CC1 (stereo not drawn),5,·,·,-1,-5,·,·
CC(=O)c1sc2nsc(SCCN3CCCC3)c2c1N,8,-3,29,-30,35*,9,11
CCOC(=O)c1c(-c2ccc(C)o2)csc1NC(=O)CN1CCC(C(N)=O)CC1,-1,12,4,20,14,5,·
Cn1c(SCC(=O)Nc2ccccc2C(F)(F)F)nc2c(c1=O)SCC2,-2,-9,31,-8,-2,0,·
CC(=C/c1ccccc1)/C=N/n1c(-c2ccco2)n[nH]c1=S,32,-3,97*,-13,32*,1,18
O=C(C1CCCCC1)N1C[C@@H](O)[C@H](n2cc(-c3ccc(F)cc3)nn2)C[C@@H]1c1ccccc1,3,·,·,-3,4,·,·
O=S1(=O)c2ccc(N3CCN(Cc4ccccc4F)CC3)cc2Oc2ccccc2CN1Cc1cn(Cc2cccc(F)c2)nn1,17,·,·,·,-3,·,·
O=C(O)/C=C/C(=O)Nc1ccccc1-c1ccccc1,0,5,·,9,30*,·,-2
C=CCSc1nnc(N2C(=O)C(O)=C(C(=O)c3ccco3)C2c2ccccc2F)s1 (stereo not drawn),25,24,51,-10,27*,2,10
CCOC(=O)c1ccc(N2C(=O)CC(SCC(=O)Nc3ccc(S(N)(=O)=O)cc3)C2=O)cc1 (stereo not drawn),7,·,99*,-21,82*,1,83*
COc1ccc(Sc2cccc3c2S(=O)(=O)N([C@H](C)c2ccccc2)C[C@@H](COCc2ccccc2)O3)cc1OC,9,·,·,·,0,·,·
Cc1nc(SCC(=O)c2ccccc2)n[nH]1,1,?,90*,-6,54*,0,43*
O=C1CC(c2ccccc2)CC(O)=C1C=NCC1CCCO1 (stereo not drawn),0,-7,-2,3,-1,1,·
CC(=O)CC[C@H]1CC[C@]2(CCCN(C(=O)C(C)(C)C)C2)O1,2,·,·,·,4,·,·
S=c1nccc(-c2cccs2)[nH]1,-1,-4,99*,0,49*,-4,22*
COCCCN1C(=O)[C@H](CC(=O)N2CCN(C(=O)c3ccco3)CC2)[C@]2(C(=O)OC)CCCCC=C12,3,·,·,·,-3,·,·
O=C(CNC(=O)c1ccccc1)Sc1ccccc1,0,6,·,0,49*,·,76*
CC(C)=CCC/C(C)=C/CNCC(=O)N1c2ccccc2[C@]2(c3ccccc3)C[C@@H]3C(=O)N(C/C=C(\C)CCC=C(C)C)CC(=O)N3[C@H]12,9,·,·,·,-2,·,·
O=C(OC12CCCN(C1)/C(=C/c1cccnc1)C2)c1ccccc1 (stereo not drawn),2,·,·,·,-1,·,·
CC(=O)CC(=O)O[C@@H]1C=C[C@H](NC(=O)OC(C)(C)C)C1,1,·,·,·,-1,·,·
CC(C)n1cc(/C=C/c2cc[n+](C)cc2)c2ccccc21,-344,7,·,0,31*,·,19
CCOc1ccccc1N1C(=O)CC(Sc2n[nH]c(-c3ccccc3)n2)C1=O (stereo not drawn),13,9,99*,10,73*,6,78*
CCC(=O)N[C@@H]1C[C@@H]2O[C@@H](CO)CC[C@@H]2O[C@@H]1CCc1ccc(-c2cccc(OC)c2)cc1,0,·,·,·,-2,·,·
c1ccc(-c2nc(-c3cccnc3)n[nH]2)cc1,1,·,4,·,-2,-1,·
